# From PubChem BioAssay (NCATS)
# Inconclusive results are not listed. A call without a number means that no potency is given here. Activity calls are given as the source filed them. Unless noted, the call rests on the fitted dose curve; in most records, active means well fitted curve in the direction sought with a large enough effect; inconclusive means small, poorly fitted or top-dose-only effect, or another doubt; inactive means no such curve, though single readings can be large; an effect the other way counts as inactive or inconclusive.
# Tests used:
# [1] = qHTS assay for measurement of the activity of small molecule inhibitors on Zika virus induced Caspase-3 activity in human astrocytoma cells (AID 1224859)
# Procedure, shortened: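 Caspase activation in ZIKV-infected SNB-19 cells (2 FFU/cell, 6 h) measured by Caspase-Glo 3/7 luminescence after 30 min RT; compound pre-incubated 1 h; normalised to uninfected and infected controls.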
# [2] = qHTS assay to identify small molecule inhibitors of chordoma cells - UCH-1 (AID 1259355); further: nearly all actives have a fitted effect of over 55% in size
# Procedure, shortened: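 A 48hr growth-inhibition format: each drug tested at 15 concentrations together with added auranofin, camptothecin, doxorubicin, rubitecan and topotecan, with cell viability quantified as CellTiter-Glo luminescence.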
# [3] = qHTS assay to identify small molecule inhibitors of chordoma cells - UCH-2 (AID 1259356)
# [4] = qHTS profiling for inhibitors of Plasmodium falciparum (DD2) proliferation (AID 743323; call rule not given here); settings: lower = more inhibition; at 28.7 µM (top of the series) unless noted
# Procedure, shortened: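 Parasite proliferation measured via DNA-dye fluorescence, as uninfected erythrocytes lack DNA. Cultures at 0.3% parasitemia and 2.5% hematocrit incubated 72 h with compound; signal scaled between vehicle and 0.29 uM artemisinin wells.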
# [5] = qHTS profiling for inhibitors of Plasmodium falciparum (HB3) proliferation (AID 743324); settings: Plasmodium falciparum HB3 blood-stage proliferation; at 28.7 µM (top of the series) unless noted
# Procedure, shortened: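 SYBR Green fluorescence (485 ex/535 em) of lysed cultures, incubated overnight at room temperature in the dark, quantifies parasite DNA. Infected erythrocytes at 0.3% parasitemia and 2.5% hematocrit were exposed 72 h; values normalized to DMSO and 0.29 uM artemisinin controls.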
# [6] = qHTS profiling of the MIPE4 collection as inhibitors of Plasmodium falciparum (3D7) proliferation (AID 743344; call rule not given here); settings: P. falciparum 3D7 in erythrocytes, SYBR Green DNA fluorescence, 72 h; at 28.5 µM (top of the series)
# Procedure, shortened: (§1)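 Parasite DNA was quantified by SYBR Green I fluorescence (ex 485, em 535 nm) after overnight lysis in saponin/Triton buffer at room temperature. Cultures at 0.3% parasitemia and 2.5% hematocrit were first exposed to compound for 72 h at 37 C; signals were normalised to artemisinin (0.29 uM) and vehicle wells.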
# [7] = qHTS profiling of the MIPE4 collection as inhibitors of Plasmodium falciparum (DD2) proliferation (AID 743345; call rule not given here); settings: P. falciparum Dd2 in erythrocytes, SYBR Green DNA, 72 h; at 28.5 µM (top of the series)
# Procedure, shortened: as §1
# [8] = qHTS profiling of the MIPE4 collection as inhibitors of Plasmodium falciparum (DD2) proliferation (Rep 2) (AID 743346; call rule not given here); settings: P. falciparum Dd2 in erythrocytes, SYBR Green DNA, 72 h; at 28.5 µM (top of the series)
# Procedure, shortened: as §1
# [9] = qHTS profiling of the MIPE4 collection as inhibitors of Plasmodium falciparum (HB3) proliferation (AID 743347; call rule not given here); settings: P. falciparum HB3 in erythrocytes, SYBR Green DNA, 72 h; at 28.5 µM (top of the series)
# Procedure, shortened: as §1
smiles,measurement,setting,value
O=C1O[C@H]([C@@H](O)CO)C(O)=C1O,outcome,[1],inactive
same,Potency,[2],inactive
same,outcome,[3],inactive
N[C@@H](CSSC[C@H](N)C(=O)O)C(=O)O,"activity change, negative = inhibition",[1],23% [at 0.568 µM] (inactive)
same,Potency,[2],inactive
CNC(=O)Oc1ccc2c(c1)[C@]1(C)CCN(C)[C@@H]1N2C,outcome,[1],inactive
same,Potency,[2],inactive
Oc1cccc(O)c1,outcome,[1],inactive
same,Potency,[2],inactive
same,outcome,[3],inactive
CCCCN(CCCC)CC(O)c1cc(Cl)cc2c1-c1ccc(Cl)cc1/C2=C/c1ccc(Cl)cc1 (stereo unspecified),"activity, percent of control",[4],1.35%
same,"remaining proliferation (% of control), lower = more inhibition",[5],1.36%
same,outcome,[1],inactive
same,Potency,[2],inactive
same,outcome,[3],inactive
CC(=O)Oc1c(C)c(C)c2c(c1C)CC[C@@](C)(CCC[C@H](C)CCC[C@H](C)CCCC(C)C)O2,outcome,[1],inactive
same,Potency,[2],inactive
same,outcome,[3],inactive
O=C(O)CN1C(=O)c2cccc3cccc(c23)C1=O,outcome,[1],inactive
same,Potency,[2],inactive
O=c1cc(CO)occ1O,outcome,[1],inactive
same,Potency,[2],inactive
CCCCc1ncc(/C=C(\Cc2cccs2)C(=O)O)n1Cc1ccc(C(=O)O)cc1,outcome,[1],inactive
same,Potency,[2],inactive
same,outcome,[3],inactive
NC(=O)NNc1ccccc1,outcome,[1],inactive
same,Potency,[2],inactive
same,outcome,[3],inactive
CN(N=O)C(=O)N[C@@H]1[C@@H](O)[C@H](O)[C@@H](CO)O[C@@H]1O,outcome,[1],inactive
same,Potency,[2],inactive
same,outcome,[3],inactive
O=c1[nH]c(=O)c2[nH]c(=O)[nH]c2[nH]1,"activity change, negative = inhibition",[1],-0.8% [at 9.06 µM] (inactive)
same,Potency,[2],inactive
same,outcome,[3],inactive
O=c1cc[nH]c(=O)[nH]1,outcome,[1],inactive
same,Potency,[2],inactive
same,outcome,[3],inactive
NC1[C@H]2CN(c3nc4c(cc3F)c(=O)c(C(=O)O)cn4-c3ccc(F)cc3F)C[C@@H]12 (stereo partly specified),outcome,[1],inactive
O=C(Oc1ccccc1C(=O)O)c1ccccc1O,outcome,[1],inactive
same,Potency,[2],inactive
CCN(CC)CCNC(=O)c1c(C)[nH]c(/C=C2\C(=O)Nc3ccc(F)cc32)c1C,outcome,[1],inactive
same,Potency,[2],inactive
Oc1cn2c(n1)Nc1ccc(Cl)c(Cl)c1C2,outcome,[1],inactive
same,Potency,[2],inactive
same,outcome,[3],inactive
Cc1cc2nc3c(=O)[nH]c(=O)nc-3n(C[C@H](O)[C@H](O)[C@H](O)CO)c2cc1C,outcome,[1],inactive
same,Potency,[2],inactive
same,outcome,[3],inactive
Cn1c(=O)c2c(ncn2CC2OCCO2)n(C)c1=O,outcome,[1],inactive
same,Potency,[2],inactive
CN(C)CC[C@@H](c1ccc(Cl)cc1)c1ccccn1,"activity, percent of control",[4],44.8%
same,outcome,[1],inactive
CC(=O)Nc1ccc(/C=N/NC(N)=S)cc1,outcome,[1],inactive
same,Potency,[2],inactive
same,outcome,[3],inactive
CC(C)c1c(C(=O)Nc2ccccc2)c(-c2ccccc2)c(-c2ccc(F)cc2)n1CC[C@@H](O)C[C@@H](O)CC(=O)O,outcome,[1],inactive
Cc1cc(N)c2ccccc2[n+]1CCCCCCCCCC[n+]1c(C)cc(N)c2ccccc21,outcome,[1],inactive
same,Potency,[2],inactive
same,outcome,[3],inactive
CSc1ccc2c(c1)N(CCC1CCCCN1C)c1ccccc1S2 (stereo unspecified),"parasite growth, % of DMSO control",[6],12.9%
same,"parasite growth remaining, % of DMSO control (lower = more inhibition)",[7],10.4%
same,"parasite growth, % of control (lower = inhibition)",[8],30.8%
same,"growth, % of control",[9],4.65%
same,outcome,[1],inactive
same,outcome,[3],inactive
CC(C)(C)C(=O)NCCCC(=O)O,outcome,[1],inactive
same,Potency,[2],inactive
same,outcome,[3],inactive
C[C@H]1O[C@H](O[C@H]2[C@H](O)[C@@H](O)[C@@H](O[C@H]3[C@H](O)[C@@H](O)[C@H](O)O[C@@H]3CO)O[C@@H]2CO)[C@H](O)[C@@H](O)[C@@H]1N[C@H]1C=C(CO)[C@@H](O)[C@H](O)[C@H]1O,outcome,[1],inactive
same,Potency,[2],inactive
same,outcome,[3],inactive
